Results published in PubChem BioAssay AID2275 (Broad Institute, 2010).
In all, about 30,000 compounds went through this assay and about 190 (0.63%) were called active. Many of the other results were omitted from the sample, so actives are more common in it than they were. Unmarked numbers belong to inactive results. Cut-off read from the data, not from the text of the source: active = viability loss activity score above about 50%; inconclusive = no clear call, values can overlap the other calls; inactive = below about 35%.

Assay: BJeLR cell viability loss, primary screen, luminescence, CellTiterGlo ATP (AID 2275);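 note: higher score means fewer live cells and less ATP luminescence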
Details: BJeLR fibroblasts viability, 48 h, stronger effect = higher value, HRASV12, hTERT and SV40 LT/ST transformed, concentration not given here

Q: For `COc1ccc(C(=O)NCc2cc3cc(Cl)ccc3[nH]2)cc1COc1ccccc1Cl`, which viability loss activity score is on record?
A: The viability loss activity score was 13.4%.

Q: Which viability loss activity score does the source give for `CN1/C(=C/C(=S)C(C)(C)C)Sc2ccccc21` here?
A: Its viability loss activity score is 0.712%.

Q: Which viability loss activity score does the source give for `O=S(=O)(Nc1ccccc1C(F)(F)F)c1ccc2c(c1)CCO2` here?
A: Its viability loss activity score is 2.04%.

Q: For `CC1C=CCC2C(=O)N(c3cccc(Cl)c3)C(=O)C12` (stereo unspecified), which viability loss activity score is on record?
A: The viability loss activity score was 0.408%.

Q: With `C[C@@H]1CN([C@H](C)CO)C(=O)c2cc(NS(=O)(=O)c3ccc(Cl)cc3)ccc2O[C@@H]1CN(C)CC1CCCCC1` as the compound, how does the viability loss activity score read?
A: Its viability loss activity score is -2.47%.

Q: Which viability loss activity score does the source give for `CCOC(=O)N1CCN(C(=O)CSc2ncnc3c2nnn3Cc2ccc(F)cc2)CC1` here?
A: The viability loss activity score was -1.44%.

Q: For `O=C(Nc1cccc(-c2nc3ccccc3o2)c1)c1cccc(OCc2ccccc2)c1`, which viability loss activity score is on record?
A: The viability loss activity score was 10.7%.

Q: Which viability loss activity score does the source give for `Cc1cc(C)n(-c2ccc(-n3cccc3/C=C(/C#N)S(=O)(=O)c3ccccc3)cc2)n1` here?
A: Its viability loss activity score is 1.25%.

Q: Which viability loss activity score does the source give for `CC1=C(C(=O)OC2CC(C)CCC2C(C)C)C(c2ccc(Br)cc2)n2nnnc2N1` (stereo unspecified) here?
A: The viability loss activity score was -1.4%.

Q: Which viability loss activity score does the source give for `CC(C)Nc1ccc(-n2nc3ccccc3[n+]2[O-])cc1` here?
A: The viability loss activity score was 2.31%.

Q: Which viability loss activity score does the source give for `C/C=C(/C)C(=O)O[C@H]1CC(C)(C)C[C@H]2C3=CCC4[C@@]5(C)CC[C@H](O[C@@H]6O[C@H](C(=O)O)[C@@H](O[C@@H]7O[C@H](CO)[C@H](O)[C@H](O)[C@H]7O[C@@H]7O[C@H](CO)[C@@H](O)[C@H](O)[C@H]7O)[C@H](O)[C@H]6O[C@@H]6O[C@@H](C)[C@H](O)[C@@H](O)[C@H]6O)C(C)(C)C5CC[C@@]4(C)[C@]3(C)[C@@H](OC(C)=O)[C@@H](O)[C@@]12COC(C)=O` (stereo partly specified) here?
A: Its viability loss activity score is 72.5% (active).

Q: For `COc1ccc2[nH]c3c(=O)n(Cc4ccc(C(=O)NCc5cccnc5)cc4)c(=S)[nH]c3c2c1`, which viability loss activity score is on record?
A: The viability loss activity score was 2.75%.

Q: For `CC(C)(C)c1cc(C(=O)Oc2ccc(Cl)cc2)n(Cc2ccccc2)n1`, which viability loss activity score is on record?
A: The viability loss activity score was 4.03%.

Q: Which viability loss activity score does the source give for `Nc1cc(=O)[nH]c2nnc(SCc3ccc(Br)cc3)n12` here?
A: Its viability loss activity score is -1.86%.

Q: For `S=C(Nc1cccc(Cl)c1)N1CCCN(Cc2ccccc2Cl)C1`, which viability loss activity score is on record?
A: Its viability loss activity score is -1.27%.

Q: With `Cc1ccccc1NCC(=O)NN` as the compound, how does the viability loss activity score read?
A: The viability loss activity score was -2.54%.

Q: Which viability loss activity score does the source give for `CCOC(=O)CCN1N=C(c2ccc(CC)cc2)CCC1=O` here?
A: The viability loss activity score was -3.96%.

Q: Which viability loss activity score does the source give for `CC1OC(OC2C(OC3C(O[C@H]4CC[C@@]5(C)C(CC[C@]6(C)C5CC=C5[C@@H]7CC(C)(C)C[C@@H](O)[C@]7(C)CC[C@]56C)C4(C)C)OC(C(=O)O)C(O)C3O)OC(CO)C(O)C2O)C(O)C(O)C1O` (stereo partly specified) here?
A: Its viability loss activity score is 2.12%.

Q: Which viability loss activity score does the source give for `COc1ccc(-n2nc(C(=O)NC3CCCC(C)C3C)c3c4ccccc4n(C)c3c2=O)cc1` (stereo unspecified) here?
A: The viability loss activity score was 0.653%.

Q: Which viability loss activity score does the source give for `COCC(=O)NCc1nn(-c2ccccc2)nc1C` here?
A: Its viability loss activity score is 1.49%.

Q: With `O=c1n(Cc2ccccc2)c2ccccc2n1Cc1ccccc1` as the compound, how does the viability loss activity score read?
A: The viability loss activity score was 6.4%.

Q: Which viability loss activity score does the source give for `NC1=NC(=O)C(Cc2cccc(Cl)c2)S1` (stereo unspecified) here?
A: The viability loss activity score was -0.141%.

Q: Which viability loss activity score does the source give for `C=CC1(C)C=C2CCC3C(C)(C)C(O[C@@H]4O[C@@H](CO)[C@H](O)[C@H]4O)CCC3(C)C2CC1O[C@@H]1O[C@H](C)[C@@H](OC)[C@H](O)[C@H]1O` (stereo partly specified) here?
A: Its viability loss activity score is -5.62%.

Q: Which viability loss activity score does the source give for `Cc1ccc(CN2CCSc3ccc(C(=O)Nc4ccc(F)cc4)cc32)cc1` here?
A: The viability loss activity score was 0.172%.

Q: Which viability loss activity score does the source give for `CCS(=O)(=O)C(=C(Nc1ccccc1)Nc1ccccc1)S(=O)(=O)CC` here?
A: Its viability loss activity score is 21.6%.

Q: For `CCN(C(=O)CSc1nc2ccccc2c2nc3ccccc3n12)c1cccc(C)c1`, which viability loss activity score is on record?
A: Its viability loss activity score is 0.323%.

Q: Which viability loss activity score does the source give for `Cc1ccc(S(=O)(=O)N(CC(=O)Nc2ccc3c(c2)OCCO3)C2CCCCC2)cc1` here?
A: Its viability loss activity score is -4.45%.

Q: With `COc1ccc(C(=O)OC2=C(c3ccccc3)C(=O)c3ccccc3C2=O)cc1` as the compound, how does the viability loss activity score read?
A: Its viability loss activity score is -6.2%.

Q: With `CCN1C(=O)c2cccc3c(NC(=S)NC(=O)c4ccccc4)ccc1c23` as the compound, how does the viability loss activity score read?
A: Its viability loss activity score is 2.04%.

Q: With `CC(C)c1ccc(S(=O)(=O)N2CCN(S(=O)(=O)c3ccc(C(C)C)cc3)C(C)C2)cc1` (stereo unspecified) as the compound, how does the viability loss activity score read?
A: Its viability loss activity score is 4.1%.

Q: Which viability loss activity score does the source give for `Cc1ccc(OCC(=O)Nc2ccc(-c3nn4c(C)nnc4s3)cc2)cc1` here?
A: Its viability loss activity score is -1.91%.

Q: Which viability loss activity score does the source give for `CCOc1ccc(NC(=O)Cn2c3c(c(-c4ccccc4)cc2=O)CCCC3)cc1` here?
A: The viability loss activity score was 3.03%.

Q: For `C[C@H]1O[C@@H](O[C@H]2[C@@H](O)C[C@H](O[C@H]3[C@@H](O)C[C@H](O[C@H]4CC[C@]5(C)C6C[C@@H](O)[C@]7(C)[C@@H](C8=CC(=O)OC8)CC[C@]7(O)C6CC[C@@H]5C4)O[C@@H]3C)O[C@@H]2C)C[C@H](O)[C@@H]1O` (stereo partly specified), which viability loss activity score is on record?
A: Its viability loss activity score is 129% (active).

Q: For `COC(=O)C1=C(C)N(C)C(=S)NC1c1ccccc1` (stereo unspecified), which viability loss activity score is on record?
A: Its viability loss activity score is -3.34%.

Q: Which viability loss activity score does the source give for `Cc1ccc(S(=O)(=O)c2no[n+]([O-])c2S(=O)(=O)c2ccc(C)cc2)cc1` here?
A: Its viability loss activity score is 62% (active).

Q: For `O=C1CSC(c2ccc(Cl)cc2)N1Nc1nc(Nc2ccccc2)nc(N2CCCCC2)n1` (stereo unspecified), which viability loss activity score is on record?
A: Its viability loss activity score is -7.31%.

Q: With `CCOC(=O)C1CCN(S(=O)(=O)c2ccc(N3C(=O)CC4(CCCC4)C3=O)c(Cl)c2)CC1` as the compound, how does the viability loss activity score read?
A: Its viability loss activity score is 1.47%.

Q: With `Cn1c(Cc2nc(-c3cnccn3)no2)nnc1SCC(=O)Nc1ccc(Cl)cc1` as the compound, how does the viability loss activity score read?
A: The viability loss activity score was -7.21%.

Q: With `O=C(CCSc1nc(-c2ccco2)cc(C(F)(F)F)n1)N1CCCCC1` as the compound, how does the viability loss activity score read?
A: The viability loss activity score was -3.03%.

Q: For `NC(=O)Cn1nnc2sc3c(c2c1=O)CCCC3`, which viability loss activity score is on record?
A: The viability loss activity score was 10.6%.

Q: Which viability loss activity score does the source give for `Cc1ccc(Cl)cc1N(C)C(=O)c1cc2c(-c3ccc(Cl)cc3)nn(C)c2s1` here?
A: The viability loss activity score was -0.32%.

Q: For `COc1ccc(S(=O)(=O)N(C)C[C@H]2Oc3ccc(NS(C)(=O)=O)cc3C(=O)N([C@H](C)CO)C[C@H]2C)cc1`, which viability loss activity score is on record?
A: Its viability loss activity score is 4.8%.

Q: For `Cc1ccc(-n2nnnc2-c2cnn(-c3ccccc3)c2C)cc1`, which viability loss activity score is on record?
A: The viability loss activity score was -4%.

Q: For `N=c1n(CC(=O)c2ccc(Cl)c(Cl)c2)c2ccccc2n1Cc1ccccc1`, which viability loss activity score is on record?
A: The viability loss activity score was 0.84%.

Q: With `Cc1noc(C)c1S(=O)(=O)Nc1ccc2c(c1)C(=O)N([C@@H](C)CO)C[C@H](C)[C@H](CN(C)Cc1ccc(C(=O)Nc3ccccc3N)cc1)O2` as the compound, how does the viability loss activity score read?
A: The viability loss activity score was 6.72%.

Q: Which viability loss activity score does the source give for `CCCN(CCC)Cc1c(O)ccc2c(=O)c(-c3ccccc3)coc12` here?
A: The viability loss activity score was 3.33%.

Q: With `CC(C)(C)NC(=S)N1CCn2cccc2C1c1ccccc1F` (stereo unspecified) as the compound, how does the viability loss activity score read?
A: Its viability loss activity score is -3.87%.

Q: Which viability loss activity score does the source give for `CC[C@H]1CN2CCc3cc(OC)c(OC)cc3[C@@H]2C[C@@H]1C[C@H]1NCCc2cc(OC)c(OC)cc21` here?
A: The viability loss activity score was 96.1% (active).

Q: For `Cc1ccc(S(=O)(=O)n2c(C)cc(C(=O)O)c2C)cc1`, which viability loss activity score is on record?
A: The viability loss activity score was -6.81%.

Q: For `CC(C)NC(=O)Nc1ccc2c(c1)C(=O)N([C@@H](C)CO)C[C@H](C)[C@H](CN(C)S(=O)(=O)c1cccs1)O2`, which viability loss activity score is on record?
A: The viability loss activity score was -2.18%.

Q: Which viability loss activity score does the source give for `CCOC(=O)C1C=C2C(=O)N3C=CC=CC3N=C2N(C(C)C)C1=NC(C)=O` (stereo unspecified) here?
A: The viability loss activity score was -1.61%.
